The values below come from PubChem BioAssay.

The source made the active and inactive calls. Unless noted, the rule behind the calls is not given here.

Assay [1] has as its system Wnt5a (protein binding on small-molecule microarray). Nature of the assay: Wnt5a binders on small-molecule microarray, primary screen, biophysical, 635/667 nm fluorescence (AID 1142).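 Note: fluorescence read at 667 nm with signal to noise per printed feature.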 The conditions noted are these: 635 nm fluorescence, higher = more signal.
The nature of assay [2]: cell viability in Huh7 cells, primary screen, cytotoxicity control for HCV replication inhibitor project, CellTiter-Glo luminescence, basal, 48 h (AID 1143).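 Note: Huh7 hepatoma cells carrying a hepatitis C replication reporter with no stimulus; test concentration not given here.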 The conditions noted are these: Huh7 HCV replicon, higher = more signal, called active from +8 up or from −8 down.
The nature of assay [3]: P. aeruginosa biofilm formation inhibitors, primary screen, PAO1 strain, BacTiter-Glo luminescence, LB-PBS (AID 1144). The conditions noted are these: 12 h, higher = more signal.
Assay [4] is described as follows: CREB reporter modulators without forskolin, primary screen, cell-based, PC12, CRE-LacZ reporter, unstimulated (AID 1145). The conditions noted are these: no forskolin, luminescence, 4.5 h, higher = more signal, called active from +8 up or from −8 down.
Assay [5] is described as follows: CREB reporter modulators under forskolin, primary screen, cell-based, PC12, CRE-LacZ reporter, forskolin-stimulated (AID 1146).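 Note: PC12 cells with 6xCRE LacZ reporter stimulated by forskolin 10 µM; beta-galactosidase reporter signal reflecting CREB driven transcription.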 The conditions noted are these: luminescence, 4.5 h, higher = more signal, called active from +8 up or from −8 down.
Assay [6] addresses Streptavidin (Streptomyces avidinii) (UniProt P22629). Description: streptavidin binders on small-molecule microarray, primary screen, artefact control for SMM compound annotation, biophysical, 635/667 nm fluorescence (AID 1147).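 Note: signal reflects streptavidin binding to arrayed compounds as a control protein.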 To be noted: streptavidin binding, higher = more signal.
Assay [7] is described as follows: small-molecule binders of probe aInhba, primary screen, biochemical, small-molecule microarray, 635/667 nm fluorescence (AID 1148).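 Note: score merges 667nm spot fluorescence with signal-to-noise for antibody binding to printed compounds.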 To be noted: higher = more signal.
Assay [8] concerns the target Torsin-1A (Homo sapiens) (UniProt O14656). Nature of the assay: torsin A binders from cell lysate, primary screen, small-molecule microarray, wild-type, 635/667 nm (AID 1149). The conditions noted are these: COS7 hTOR1A-WT lysate, 635 nm fluorescence, higher = more signal.
Assay [9] shares this target. Nature of the assay: small-molecule binders of mutant TOR1A in lysate, primary screen, cell lysate, small-molecule microarray, COS7 lysate, 635/667 nm fluorescence (AID 1150).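 Note: score pools 667 nm emission and signal to noise measuring lysate protein binding.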 The conditions noted are these: COS7 hTOR1A mutant lysate, 635 nm fluorescence, higher = more signal.
The test system of assay [10] is Sonic hedgehog protein (Shh). Nature of the assay: small-molecule binders of Shh protein, primary screen, biochemical, small-molecule microarray, 635/667 nm fluorescence (AID 1151).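 Note: Shh protein binding to compounds spotted on small-molecule microarray slides; score combines spot fluorescence intensity with signal-to-noise across triplicate slides.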 The conditions noted are these: small-molecule microarray binding, 635 nm fluorescence; higher = more signal.
Assay [11] can be described thus: E. coli DRC41 culture turbidity changes, primary screen, E. coli filamentation inducer project, strain DRC41, OD650, 48 h (AID 1152).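 Note: E. coli MC1000 strain DRC41 lacking acrAB efflux pump and sulA.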 To be noted: E. coli DRC41 (acrAB sulA), higher = more signal, called active from +8 up or from −8 down.
Assay [12] is described as follows: small-molecule binders of probe aLefty1, primary screen, biochemical, small-molecule microarray, 635/667 nm fluorescence (AID 1153).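 Note: score merges spot fluorescence with signal-to-noise ratio from the scanned slide images.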 The conditions noted are these: higher = more signal.
A short description of assay [13]: PSAC antagonists in infected red cells, primary screen, cell-based, P. falciparum Indochina, OD700, 1 h (AID 1154). To be noted: P. falciparum Indochina infected RBC osmotic lysis, higher = more signal, called active from +8 up or from −8 down.
Assay [14] is described as follows: PSAC antagonists in infected red cells, primary screen, cell-based, P. falciparum Indochina, OD700, 2 h (AID 1155).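 Note: lysis reports solute entry through the parasite surface anion channel PSAC; channel blockers reduce lysis of infected cells.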 The conditions noted are these: P. falciparum Indochina infected erythrocytes, osmotic lysis OD700; higher = more signal, called active from +8 up or from −8 down.
Assay [15] is described as follows: osmotic lysis modulators in infected erythrocytes, primary screen, PSAC antagonist project, cell-based, P. falciparum Indochina, OD700, 3 h (AID 1156). To be noted: higher = more signal, called active from +8 up or from −8 down.
Assay [16] is described as follows: PSAC antagonists in infected red cells, primary screen, cell-based, P. falciparum Indochina, OD700, 18 h (AID 1157). The conditions noted are these: P. falciparum Indochina infected erythrocytes, osmotic lysis OD700, 18 h; higher = more signal, called active from +8 up or from −8 down.
Assay [17] can be described thus: modulators of S6 phosphorylation in cells, primary screen, cell-based, A549, cytoblot, luminescence, serum-stimulated (AID 1158).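 Note: serum-stimulated A549 lung adenocarcinoma cells; signal is phosphorylated S6 detected by cytoblot immunostaining with HRP secondary.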 To be noted: A549 phospho-S6 cytoblot, 5 h, higher = more signal.
Assay [18] concerns the target NADPH oxidase 2 (Homo sapiens) (UniProt P04839). Description: NOX2-dependent H2O2 signal modulators, primary screen, NOX inhibitor project, cell-based, HEK293-NOX2, PMA-stimulated, Amplex Red fluorescence (AID 1159). Note: test concentration not given here. The conditions noted are these: 45 min, higher = more signal, called active from +8 up or from −8 down.
Assay [19] addresses NADPH oxidase 4 (Homo sapiens) (UniProt Q9NPH5). Nature of the assay: NOX4-dependent H2O2 signal modulators, primary screen, NOX inhibitor project, cell-based, HEK293-NOX4, tetracycline-induced, Amplex Red fluorescence (AID 1160). To be noted: 45 min, higher = more signal, called active from +8 up or from −8 down.
In assay [20] the target is NADPH oxidase 5 (Homo sapiens) (UniProt Q96PH1). Nature of the assay: NOX5-dependent H2O2 signal modulators, primary screen, NOX inhibitor project, cell-based, HEK293-NOX5, Amplex Red fluorescence (AID 1161). To be noted: HEK293-NOX5, ionomycin, 45 min, higher = more signal.
Sequence of NADPH oxidase 5 (Homo sapiens) (Q96PH1 whole entry, looked up): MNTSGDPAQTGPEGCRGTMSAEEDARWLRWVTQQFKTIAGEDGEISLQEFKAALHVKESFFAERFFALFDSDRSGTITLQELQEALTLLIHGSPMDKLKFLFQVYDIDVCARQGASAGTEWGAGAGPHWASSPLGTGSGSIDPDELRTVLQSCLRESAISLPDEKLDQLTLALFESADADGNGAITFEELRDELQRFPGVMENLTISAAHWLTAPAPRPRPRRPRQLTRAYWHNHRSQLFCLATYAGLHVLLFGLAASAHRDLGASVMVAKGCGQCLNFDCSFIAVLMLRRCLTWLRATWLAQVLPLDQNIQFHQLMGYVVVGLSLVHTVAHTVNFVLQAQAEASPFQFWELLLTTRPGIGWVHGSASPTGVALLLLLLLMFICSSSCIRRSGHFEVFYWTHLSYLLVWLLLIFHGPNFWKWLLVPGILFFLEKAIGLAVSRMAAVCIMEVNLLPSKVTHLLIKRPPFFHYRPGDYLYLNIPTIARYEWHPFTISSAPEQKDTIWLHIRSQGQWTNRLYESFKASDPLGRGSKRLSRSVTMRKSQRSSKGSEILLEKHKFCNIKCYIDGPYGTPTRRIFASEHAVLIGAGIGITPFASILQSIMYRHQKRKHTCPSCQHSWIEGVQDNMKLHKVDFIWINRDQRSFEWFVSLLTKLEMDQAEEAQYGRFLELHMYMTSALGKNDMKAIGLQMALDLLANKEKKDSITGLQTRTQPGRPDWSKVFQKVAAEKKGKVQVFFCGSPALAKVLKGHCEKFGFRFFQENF

Sequence of NADPH oxidase 2 (Homo sapiens) (P04839 whole entry, looked up): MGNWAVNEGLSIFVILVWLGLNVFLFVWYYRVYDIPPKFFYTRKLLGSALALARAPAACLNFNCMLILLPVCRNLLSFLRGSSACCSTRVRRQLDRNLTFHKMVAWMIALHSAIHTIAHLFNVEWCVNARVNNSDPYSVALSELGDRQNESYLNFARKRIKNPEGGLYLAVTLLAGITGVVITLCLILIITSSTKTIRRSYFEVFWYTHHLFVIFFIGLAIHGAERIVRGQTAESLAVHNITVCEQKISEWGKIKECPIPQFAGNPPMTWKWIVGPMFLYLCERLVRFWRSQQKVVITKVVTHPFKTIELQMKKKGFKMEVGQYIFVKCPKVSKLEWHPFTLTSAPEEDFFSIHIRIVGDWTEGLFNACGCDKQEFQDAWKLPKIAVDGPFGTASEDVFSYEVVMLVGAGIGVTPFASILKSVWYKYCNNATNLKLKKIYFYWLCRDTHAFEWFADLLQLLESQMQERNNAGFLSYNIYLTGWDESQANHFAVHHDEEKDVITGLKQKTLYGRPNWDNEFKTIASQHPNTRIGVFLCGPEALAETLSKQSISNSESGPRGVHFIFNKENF
Sequence of NADPH oxidase 4 (Homo sapiens) (Q9NPH5 whole entry, looked up): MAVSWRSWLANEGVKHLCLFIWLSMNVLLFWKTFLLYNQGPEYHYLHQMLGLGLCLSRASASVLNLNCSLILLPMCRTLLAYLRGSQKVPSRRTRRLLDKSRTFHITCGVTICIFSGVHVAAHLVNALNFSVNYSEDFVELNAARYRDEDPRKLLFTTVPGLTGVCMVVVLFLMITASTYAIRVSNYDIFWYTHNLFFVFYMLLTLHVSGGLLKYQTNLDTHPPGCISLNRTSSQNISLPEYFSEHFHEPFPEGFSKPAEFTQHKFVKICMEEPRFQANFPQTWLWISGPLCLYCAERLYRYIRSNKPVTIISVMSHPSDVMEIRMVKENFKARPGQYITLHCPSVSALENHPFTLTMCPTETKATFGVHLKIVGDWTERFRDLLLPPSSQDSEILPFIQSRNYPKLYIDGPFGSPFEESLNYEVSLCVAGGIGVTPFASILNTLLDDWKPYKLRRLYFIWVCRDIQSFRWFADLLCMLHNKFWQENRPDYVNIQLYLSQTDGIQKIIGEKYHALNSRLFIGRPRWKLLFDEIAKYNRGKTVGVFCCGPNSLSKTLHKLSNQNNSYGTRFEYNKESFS
Sequence of Streptavidin (Streptomyces avidinii) (P22629 whole entry, looked up): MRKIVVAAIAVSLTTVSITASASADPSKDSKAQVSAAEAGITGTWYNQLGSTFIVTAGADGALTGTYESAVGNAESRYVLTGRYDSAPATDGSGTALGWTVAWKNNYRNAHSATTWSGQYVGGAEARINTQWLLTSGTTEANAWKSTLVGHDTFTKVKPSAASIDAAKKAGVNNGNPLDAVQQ
Sequence of Torsin-1A (Homo sapiens) (O14656 whole entry, looked up): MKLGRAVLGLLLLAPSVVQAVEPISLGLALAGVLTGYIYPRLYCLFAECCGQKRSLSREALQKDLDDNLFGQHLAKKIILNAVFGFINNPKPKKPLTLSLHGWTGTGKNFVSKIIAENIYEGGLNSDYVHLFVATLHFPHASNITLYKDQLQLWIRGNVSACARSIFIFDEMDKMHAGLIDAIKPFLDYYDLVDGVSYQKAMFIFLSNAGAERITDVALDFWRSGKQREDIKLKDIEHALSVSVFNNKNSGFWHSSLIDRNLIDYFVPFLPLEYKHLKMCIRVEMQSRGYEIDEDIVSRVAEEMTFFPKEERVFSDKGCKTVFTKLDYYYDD

For the molecule `CO[C@H]1O[C@H](CO)[C@@H](OC(=O)CCc2ccccc2)[C@@H]2OC(=O)[C@@H](Cc3ccc4ccccc4c3)C/C=C/C[C@H](Cc3ccc4ccccc4c3)C(=O)O[C@@H]12`, the composite z-score in assay [1] is 0.0032; in assay [6] it was -0.452; in assay [7], -0.13; in the assay with Torsin-1A (Homo sapiens) [8], -1.32; with Torsin-1A (Homo sapiens) [9], 1.06; in assay [10], -0.657. Besides, in assay [12], the composite z-score was -0.949. For the same molecule, the z-score in [2] is -2.59 (inactive); in assay [3], -0.302 (inactive); in assay [4], -0.151 (inactive); in assay [5], 0.336 (inactive); in assay [11], 0.411 (inactive); in assay [13], 2.85 (inactive). The z-score in assay [14] is -0.498 (inactive); in assay [15], -1.88 (inactive); in [16], -1.71 (inactive); in [17] it was 0.795; in [18] it was 1.5 (inactive); in assay [19], -0.27 (inactive). In [20], the z-score was -0.995.
Regarding `COc1cc(CO)cc(I)c1O[C@H]1C=C(C(=O)NCCO)C[C@@H](N(CCN2CCOCC2)C(=O)C2CCCO2)[C@@H]1O` (stereo not given in full), the composite z-score in assay [1] was -0.103; in assay [6] it was -0.0582; in assay [7], -0.256; in the assay with Torsin-1A (Homo sapiens) [8], 0.404; with Torsin-1A (Homo sapiens) [9], 0.0245; in [10], -0.203. In addition, the composite z-score in assay [12] is -0.245. The z-score in [2] is 0.0418 (inactive); in assay [3], -0.137 (inactive); in [4], 0.497 (inactive); in assay [5], -1.04 (inactive); in assay [11] it was 2.39 (inactive); in [13], 0.961 (inactive). Also, the z-score in [14] is -0.339 (inactive); in assay [15], 0.483 (inactive); in assay [16], 0.108 (inactive); in assay [17], 0.545; in [18], -0.842 (inactive); in assay [19], 0.225 (inactive). Besides, the z-score in assay [20] was 0.235.
Consider `COc1ccc([Si](C)(C)[C@@H]2[C@@H](CC(=O)N3CCC[C@H]3CO)O[C@]3(C(=O)N(Cc4cccc(N5C(=O)c6cccc7cccc5c67)c4)c4ccccc43)[C@H]2C)cc1`, for which the composite z-score in assay [1] is 0.614; in [6], 0.609; in assay [7] it was -0.129; with Torsin-1A (Homo sapiens) [8], 0.729; with Torsin-1A (Homo sapiens) [9], 0.499; in [10], 1.42. This molecule came in with a composite z-score in assay [12] of 0.19. Also, the z-score in assay [2] is -5.86 (inactive); in [3] it was -0.334 (inactive); in assay [4], 0.819 (inactive); in assay [5] it was -1.41 (inactive); in assay [11], 1.63 (inactive); in [13] it was 3.97 (inactive). Besides, the z-score in assay [14] was -0.263 (inactive); in [15], -0.16 (inactive); in assay [16] it was -1.24 (inactive); in [17], 0.851; in assay [18] it was 2.72 (inactive); in assay [19], 1.31 (inactive). The same molecule gave a z-score in assay [20] of 2.84.
With `O=C1C2C=CC(C(O)c3ccccn3)N(Nc3ccc([N+](=O)[O-])cc3)C2C(=O)N1c1ccccc1` (stereo not given), the composite z-score in assay [1] was 0.333; in [6], 1.24; in [7], 0.0589; with Torsin-1A (Homo sapiens) [8] it was -0.146; with Torsin-1A (Homo sapiens) [9] it was 0.098; in [10] it was 0.04. This molecule also gave a composite z-score in [12] of 0.0768. In addition, the z-score in [2] was -0.476 (inactive); in assay [3], -0.277 (inactive); in [4], 0.379 (inactive); in [5], -0.0636 (inactive); in assay [11] it was -1.5 (inactive); in assay [13], 4.59 (inactive). Besides, the z-score was 1.04 (inactive) in assay [14]; 0.809 (inactive) in assay [15]; 0.509 (inactive) in assay [16]; -0.967 in [17]; -0.261 (inactive) in assay [18]; -1.7 (inactive) in [19]. In assay [20], the z-score is -1.62.
As to `CC[C@@H]1C=C(C(=O)O)[C@H](c2cccc(Cl)c2)N1S(=O)(=O)c1ccc(C)cc1`, the composite z-score in assay [1] was -0.23; in assay [6], 0.326; in assay [7] it was -0.0018; with Torsin-1A (Homo sapiens) [8] it was 1.65; in the assay with Torsin-1A (Homo sapiens) [9], 0.314; in assay [10], -0.726. This molecule had a composite z-score in assay [12] of 0.0043. In addition, the z-score is -0.733 (inactive) in [2]; 1.24 (inactive) in [3]; -0.322 (inactive) in [4]; -0.166 (inactive) in assay [5]; -1.23 (inactive) in [11]; 0.522 (inactive) in assay [13]. Also, the z-score in [14] was 0.229 (inactive); in [15], -0.0699 (inactive); in assay [16], 0.29 (inactive); in assay [17] it was -0.861; in assay [18] it was 0.416 (inactive); in assay [19], 0.185 (inactive). In [20], this molecule returned a z-score of 0.272.
